Several values for one entry are separate records, joined by “and”; a condition that tells them apart may be missing. Equal entries are not always repeated. Compounds without any hit were thinned out: in the full panel of roughly 83,000, 20% have a hit.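 Interpretation: 100, growth as untreated; towards 0, rising growth inhibition; 0, no net growth; 0 to -100, cell death. Compounds scoring below 10 were considered active.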 Unmarked numbers belong to inactive results. Activity calls are given as the source filed them.
System: MDA-MB-468 breast
Assay: NCI-60 one-dose screen, 48 h (100 = growth as untreated, 0 = no growth, -100 = all killed)
Details: 10 µM unless noted

Row | SMILES | growth
1 | Cc1cccc(C)c1N=c1oc2ccc(Cl)cc2nc1-c1ccccc1O | 94.8%
2 | Cc1[nH]c(C(=O)Nc2ccccc2OCc2cccc(C(=O)NCCN)c2)cc1Cl | 34.3%
3 | NCCSC(C[N+](=O)[O-])c1ccccc1Cl (stereo unspecified) | 10.2%
4 | N#Cc1c(-c2ccc(Cl)cc2)nc(SCc2ccc(F)cc2)nc1N1CCNCC1 | -62.5% (active)
5 | O=C(O)CCCCNC(=O)c1ccccc1 | 97.7%
6 | Nc1ccc(Nc2ncnc3sc4c(c23)CCN(Cc2ccccc2)C4)cc1 | 90.4%
7 | Clc1ccc(Sc2nc(NC3CC3)nc(Sc3ccc(Cl)cc3)n2)cc1 | 91.2%
8 | Cn1cnc(-c2cc3nccc(Oc4ccc(NC(=S)NC(=O)Cc5ccccc5)cc4F)c3s2)c1 | 103%
9 | Cc1ccc2c(C(C[N+](=O)[O-])c3ccccc3F)c(-c3ccccc3)[nH]c2c1 (stereo unspecified) | 10.5%
10 | C/C(=N\NC(N)=S)c1nc2ccc(Cl)cc2[nH]1 | 44.2%
11 | O=C(Nc1ccc(NC(=O)c2cc(=O)[nH]c3ccccc23)cc1)Nc1cccc(Cl)c1 | 64.4%
12 | CCOC(=O)CNC(=O)Sc1ccc(C(C)(C)C)cc1 | 111%
13 | O=c1c2cccc(F)c2sc2c(NCCCNCCO)nc3ccccc3c12 | -18.3% (active)
14 | CNC(=O)c1ccc(C)c(-n2c(C)cc(OCc3ccc(F)cc3F)c(Br)c2=O)c1 | 53.4% and 63.5%
15 | CCCCN(CCCC)CCCCCCCCCCO | 99.8%
16 | COc1cc(CNCCCCCCN2C(=O)c3cccc4cccc(c34)C2=O)ccc1O | 47.2%

Row | SMILES | growth
17 | CCOC(=O)CCN(CC(C)C)C(=S)Nc1ccccc1 | 104%
18 | COc1cc(/C=C2\C(=O)ON=C2C)cc(OC)c1OC | 107%
19 | NC(=NCCCOc1ccc(Cl)cc1)Nc1ccc(C(F)(F)F)cc1 | -8.47% (active)
20 | C=C(C)[C@@H]1CC[C@]2(C(=O)NCCNCCNCCN)CC[C@]3(C)[C@H](CC[C@@H]4[C@@]5(C)CCC(=O)C(C)(C)[C@@H]5CC[C@]43C)[C@@H]12 | -49.1% [100 µM] (active)
21 | Cc1ccc(S(=O)(=O)Nc2ccc(-c3cc(-c4cccc(F)c4)c(C#N)c(=O)[nH]3)cc2)cc1 | 67.9%
22 | Cc1ccc(/C=C2\C(=O)N(C)c3ccc(S(=O)(=O)Nc4ccc(C(C)(C)C)cc4)cc32)s1 | 41.8%
23 | CN(C)N1C(=O)c2c(Cl)c(Cl)c(Cl)c(Cl)c2C1=O | 96.1%
24 | C=C1C(=O)O[C@@H]2C3C(=C(C)CC[C@@H]12)CC1O[C@]13C (stereo partly specified) | 19.3% [6.75 µM]
25 | COc1ccc2sc3c(NCCO)nc4ccccc4c3c(=O)c2c1 | 109%
26 | COc1cc(OC)c2c(=O)c3c(CC=C(C)C)cc(OC)c(O)c3oc2c1 | 110%
27 | O=C(O)C#Cc1ccc(Cl)cc1 | 101%
28 | O=C(Nc1ccccc1F)Nc1ccccc1Cl | 76%
29 | COc1ccc(-c2cc(-c3ccc(N(C)C)cc3)n3c(n2)nc2ccccc23)cc1 | 50.8%
30 | O=c1ccn(Cc2cn(-c3c4ccccc4nc4ccccc34)nn2)c(=O)[nH]1 | -50.8% (active)
31 | CCOC(=O)C(=Cc1cccc(Cl)c1)C(=O)OCC | 37.9%

From PubChem BioAssay (NCI)
